Screening results: PubChem BioAssay, National Center for Advancing Translational Sciences (NCATS)
The list is not random: actives were taken first. Their share in the collection is about 6%.
Chronic BCR inh – chronic active BCR signaling inhibition | ABC-DLBCL IkBa-CBG/CBR reporter, luminescence ratio, 4 h | Potency, µM (series often up to 46.1 µM), inactives show at the top dose activity change, negative = inhibition, most hits filed as inhibitors | 340,000 tested, 0.05% active | AID 493014; active = well fitted inhibition curve with a large enough effect in the signal ratio, with a control signal flat, not every such curve was filed as active; inconclusive = small, poorly fitted or top-dose-only effect, or effect the other way, or a change in a side signal; the % refers to the signal ratio;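 also: potency is read from the fitted curve at half-maximal effect; plate controls were basal doxycycline-induced cells for no effect and cells given 10 µM MG132 for full effect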
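Compounds up to 46 uM were incubated four hours with TMD8 cells whose green CBG68 luciferase is fused to IkappaBalpha; red CBR luminescence normalised the signal, and concentration-effect curves were fitted to fusion, red and ratio data.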
D1 antag – blocks dopamine activation of the human D1 receptor | AID 504652 | P21728 | activity change, negative = inhibition, % at 10 µM | HEK293 TREx D1 cells, calcium flux, dopamine EC80; active compounds read low | 360,000 tested, 3.2% active; in the data active = activity change below about -30%; also: % is scaled to controls: 0 for no effect and ±100 for the full control effect
Target sequence (P21728 whole entry, looked up): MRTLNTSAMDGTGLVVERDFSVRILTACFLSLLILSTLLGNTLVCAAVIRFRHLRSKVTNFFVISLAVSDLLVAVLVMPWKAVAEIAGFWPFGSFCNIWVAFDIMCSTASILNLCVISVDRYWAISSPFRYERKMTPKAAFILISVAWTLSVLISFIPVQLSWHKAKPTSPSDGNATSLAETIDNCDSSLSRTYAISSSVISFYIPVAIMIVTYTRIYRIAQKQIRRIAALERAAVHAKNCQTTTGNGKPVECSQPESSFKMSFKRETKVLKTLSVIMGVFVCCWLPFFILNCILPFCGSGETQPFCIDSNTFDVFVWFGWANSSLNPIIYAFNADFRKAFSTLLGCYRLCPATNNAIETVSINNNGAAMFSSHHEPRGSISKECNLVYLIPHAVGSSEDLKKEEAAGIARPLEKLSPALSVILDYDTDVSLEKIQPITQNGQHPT
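Allosteric or orthosteric antagonism assessed as attenuation of the calcium response to EC80 dopamine, added 180 s after compound, in induced HEK293 Trex D1 cells loaded with no-wash calcium dye.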
D1 PAM – potentiators of human D1 dopamine receptor | P21728 | HEK293 TREx D1 cells, calcium flux, dopamine EC20 potentiation | potentiation, % at 10 µM | 360,000 tested, 0.036% active; in the data active = potentiation above about 30%; also: 0% is about no effect
D1 agonist – human D1 receptor agonism; P21728; HEK293 T-REx D1 cells, calcium flux, agonist mode; activation, % at 2 µM; 360,000 tested, 1% active; AID 504660; in the data active = activation above about 30%; also: 0% is about no effect
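Inducible HEK293 T-REx D1 cells, force-coupled to calcium signalling, were plated at 4000 cells/well with tetracycline and held overnight at 30 C. After no-wash calcium dye loading, compound-evoked calcium rise over 180 s flagged agonists.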
DRD3 antagonist – D3 dopamine receptor (human) antagonism; P35462; D3R cells, DiscoveRx beta-arrestin luminescence, antagonist mode; active compounds read low; max response, negative = inhibition, %; 360,000 tested, 2.5% active; in the data active = max response below about -50%; inconclusive = no clear call, values can overlap the other calls; also: % is scaled to controls: 0 for no effect and ±100 for the full control effect
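Cells expressing the human receptor were seeded at 1500 cells/well, incubated overnight at 37 degrees C in 5% CO2, then exposed to library compounds with dopamine controls for 90 minutes at 37 degrees C before luminescent detection.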
DRD3 agonist – agonists of human D3 dopamine receptor; D3R DiscoveRx beta-arrestin cells, luminescence, 90 min; max activation, %; 410,000 tested, 0.58% active; in the data active = max activation above about 30%; also: 0% is about no effect
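Cells at 1500/well, incubated overnight, then treated with pinned compounds (dopamine as control) for 90 min at 37 degrees C. DiscoveRx reagent added for 30 - 60 minutes at room temperature; luminescence read.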
Active calls of the source: *; ? = inconclusive; . = no result given; ! = repeats disagree.

SMILES	Chronic BCR inh	D1 antag	D1 PAM	D1 agonist	DRD3 antagonist	DRD3 agonist
COc1ccc(NC(=O)c2nc[nH]c2C(=O)NCc2ccccc2)cc1	1%	-4	2	2	-3	57*
COc1ccc(/C=C(/C#N)C(=O)Nc2ccc(C)cc2C)cc1C(=O)O	-2%	-35*	3	-1	2	-5
CN1CCN(c2ccc(NC(=O)c3ccc(Cl)cc3Cl)cc2)CC1	4%	-44*	-15	5	-1	-1
Cc1ccc(C(=O)N2CCN(CCNC(=O)C(=O)NC(C)C)CC2)cc1	1%	-14	-2	1	-21	-12
CN(C)/C=C/C(=O)c1ccc(Cl)cc1	14%	-86*	-2	8	-7	-9
COc1cc(C2C(=O)N(C3CCCCC3)CC(=O)N2C2CCCCC2)ccc1OC(C)C (centres undefined)	2%	20	-2	-4	.	-10
Cc1ccccc1CN1CCCN(CC(=O)Nc2ccc(F)cc2)S1(=O)=O	.	8	-5	4	.	-6
COc1ccc(Br)cc1CN(C)CC(=O)NCc1ccc(F)cc1	-6%	1	-2	0	-25	-21
CCOC(=O)c1c(-c2ccccc2)oc2ccc(OCC(O)CNCCN(C)C)cc12 (centres undefined)	?	-48*	-8	45*	?	-8
O=C(CSc1ccc2nc(-c3ccccc3)cn2n1)Nc1ccccc1	16%	3	-2	2	.	-8
Fc1ccc(SCCc2ccncc2)cc1	-1%	-34*!	-10	9	?	17
O=C(NNc1ccccc1[N+](=O)[O-])Nc1ccc(Cl)c(Cl)c1	?	-27	3	14	-7	-6
CC(C)(C)C(=O)C(Cc1ccccc1)n1cncn1 (centres undefined)	11%	-2	0	2	-55*	3
CC(=O)CC1c2cc(F)ccc2C=C(c2ccsc2)N1c1ccc(-c2ccc(C(N)=O)cc2)cc1 (centres undefined)	.	.	.	.	-5	6
Cc1ccc(-c2nc3c4ccccc4ccn3c2Cc2ccccc2C(F)(F)F)cc1	.	.	.	.	0	-9
Cc1ccccc1Nc1nnc(-c2ccc(C)c(S(=O)(=O)N3CCN(C)CC3)c2)c2ccccc12	.	-7	-1	5	.	-11
COc1ccc2oc(-c3ccc(C)c(NC(=O)Cc4ccc(Cl)cc4)c3)nc2c1	.	8	1	-1	.	-7
CC1CCc2c(sc(NC(=O)CSc3ncn[nH]3)c2C#N)C1 (centres undefined)	?	-28	-2	9	19	2
COc1ccc(NC(=O)C2(C)Cc3c(-c4ccc5c(c4)OCO5)ccnc3O2)cc1OC (centres undefined)	.	.	.	.	13	7
CSc1ccc(CCNc2ncnc3onc(-c4ccc(Cl)cc4)c23)cc1	.	-18	-6	15	.	-5
CCc1ccc(S(=O)(=O)c2nnn3c2nc(NC2CCCC2)c2sccc23)cc1	.	-32*	-6	4	.	4
Cc1ccc(Cl)c(OCCN2CCCC(C)C2)c1 (centres undefined)	?	-71*	-4	6	-68*	-8
C[C@H](NC(=O)C[C@@H]1CC[C@H]2[C@@H](COC[C@H](O)CN2Cc2ccc(C(F)(F)F)cc2)O1)c1ccccc1	.	.	.	.	7	-2
Cc1cccc(Cl)c1NC(=S)NN	-2%	-42*	4	3	-15	-7
CCc1nc2ccc(C(=O)NCCNC(C)=O)cn2c1N(C)Cc1ccc(OC)cc1	.	.	.	.	14	-2
SMILES	Chronic BCR inh	D1 antag	D1 PAM	D1 agonist	DRD3 antagonist	DRD3 agonist
CCc1ccc(-n2nc(C)c3c(C(=O)N4CCN(c5cccc(Cl)c5)CC4)cc(C)nc32)cc1	.	11	3	5	.	14
CCOc1ccc(N2CC(NC(=O)c3cc4ccccc4o3)CC2=O)cc1 (centres undefined)	-15%	.	-1	4	.	-9
COc1ccccc1CN1C[C@@H]2C[C@@H](c3ccc4nsnc4c3)N3CCC[C@@]23C1=O	-21%	-72*	-4	0	2	0
O=C(NCc1nc(-c2ccc(C(F)(F)F)cc2)no1)Nc1ccc(OC(F)(F)F)cc1	7%	-37*	-9	10	-7	-2
CCN1CCN(c2c(S(=O)(=O)c3ccc(OC)cc3)cnc3cc(OC)c(OC)cc23)CC1	.	-40*	-9	0	.	-2
C=CCn1c(SCCCC)nc(O)cc1=O	?	-15	4	79*	-3	2
Cc1ccccc1CNc1ncnc2c1ncn2[C@@H]1O[C@H](CO)[C@@H](O)[C@H]1O	.	.	.	.	.	-9
COc1ccc(N=Cc2c(OC)ccc3ccccc23)cc1	.	.	.	.	-11	8
O=C(COc1ccc(Cl)cc1)Nc1ccc2nc(SCC(=O)N3CCOCC3)sc2c1	.	-36*	-2	11	.	10
Cn1nnnc1Sc1ncnc2scc(-c3ccccc3C(F)(F)F)c12	-16%	-36*!	8	1	.	.
COc1ccccc1NC(=O)c1cc(Br)ccc1Cl	?	-35*	-1	0	4	13
COc1cc2c(c(OC)c1OC)-c1ccc(NC(=O)c3ccccc3)c(=O)cc1[C@@H](NC(C)=O)CC2	22µM*	4	1	1	-4	7
O=C(OCC1CCCO1)c1ccc2c(c1)N(Cc1cccc(Cl)c1)C(=O)c1ccccc1S2(=O)=O (centres undefined)	.	-10	-1	8	.	5
COc1ccc(C(C)NC(=O)C2CCCC2)cc1OC (centres undefined)	2%	-48*	5	8	2	-6
COc1ccc(S(=O)(=O)Nc2c(NC3CCCCC3)c3ccccc3oc2=O)cc1	?	-31*	-8	0	-2	1
O=C(CSc1nc2[nH]ncc2c(=O)[nH]1)NCc1ccccc1	5%	19	-9	0	-59*	-5
Cc1nc2ncccn2c1-c1csc(Nc2ccccc2)n1	?	1	-2	3	19	-10
Cc1ccc(Nc2c(-c3ccc(N4CCOCC4)cc3)nc3c(C)cccn23)cc1	.	-32*	-1	3	.	4
CCc1ccc(-n2nc(C)c3c(C)cc(=O)n(Cc4nc(-c5ccccc5)oc4C)c32)cc1	.	2	3	6	.	2
COc1cnc(-c2ccccn2)nc1Oc1ccc(Cl)c2ccccc12	?	.	.	.	-94*	-7
Oc1c(C(c2ccccc2F)N2CCOCC2)sc2nc(-c3ccco3)nn12 (centres undefined)	?	.	1	4	.	2
CN(Cc1ccc(OC(F)F)cc1)C(=O)c1ccc(S(=O)(=O)N(C)c2ccccc2)cc1	3%	-40*	-6	9	2	6
COc1cc(C(C)=O)ccc1OCC(=O)N1CCC(Cc2ccccc2)CC1	.	.	.	.	10	2
